# D1 allo mod: allosteric modulators of human D1 dopamine receptor; P21728; B-score at 10 µM; HEK293 D1, CRE-luciferase, dopamine EC30 potentiation; actives deviate in either direction; 58,000 tested, 5.9% active; AID 641;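 active means luminescence count or its row- and column-corrected plate score outside the 99.7% band of the plate's sample wells, on either side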
# DAT uptake mod: human DAT dopamine uptake with cocaine, either direction; LLC-PK1 hDAT cells, [14C]-dopamine uptake with cocaine IC80; actives deviate in either direction; AID 449768; 110,000 tested, 1.3% active; B-score at 10 µM;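 active means Z score or B-score, a plate-position-corrected score, falls beyond the plate's 99.7% confidence bounds, in either direction; inactive means both scores lie inside the 99.7% bounds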;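 further: scored against the spread of the other compound wells on the same plate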
# EphB4 ephrin blk: antagonists of human EphB4-ephrin-B2 interaction | EphB4 LBD / TNYL-RAW-Alexa532 peptide, fluorescence polarization | inhibition, % at 7 µM | 97,000 tested, 0.15% active;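 active means inhibition above the screen-wide mean inhibition plus 3 SD, cut at about 15% in these data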;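 further: 0% = DMSO wells and 100% = excess unlabeled TNYL-RAW peptide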
# Target sequence (P54760 whole entry, looked up, the tested form may be a part): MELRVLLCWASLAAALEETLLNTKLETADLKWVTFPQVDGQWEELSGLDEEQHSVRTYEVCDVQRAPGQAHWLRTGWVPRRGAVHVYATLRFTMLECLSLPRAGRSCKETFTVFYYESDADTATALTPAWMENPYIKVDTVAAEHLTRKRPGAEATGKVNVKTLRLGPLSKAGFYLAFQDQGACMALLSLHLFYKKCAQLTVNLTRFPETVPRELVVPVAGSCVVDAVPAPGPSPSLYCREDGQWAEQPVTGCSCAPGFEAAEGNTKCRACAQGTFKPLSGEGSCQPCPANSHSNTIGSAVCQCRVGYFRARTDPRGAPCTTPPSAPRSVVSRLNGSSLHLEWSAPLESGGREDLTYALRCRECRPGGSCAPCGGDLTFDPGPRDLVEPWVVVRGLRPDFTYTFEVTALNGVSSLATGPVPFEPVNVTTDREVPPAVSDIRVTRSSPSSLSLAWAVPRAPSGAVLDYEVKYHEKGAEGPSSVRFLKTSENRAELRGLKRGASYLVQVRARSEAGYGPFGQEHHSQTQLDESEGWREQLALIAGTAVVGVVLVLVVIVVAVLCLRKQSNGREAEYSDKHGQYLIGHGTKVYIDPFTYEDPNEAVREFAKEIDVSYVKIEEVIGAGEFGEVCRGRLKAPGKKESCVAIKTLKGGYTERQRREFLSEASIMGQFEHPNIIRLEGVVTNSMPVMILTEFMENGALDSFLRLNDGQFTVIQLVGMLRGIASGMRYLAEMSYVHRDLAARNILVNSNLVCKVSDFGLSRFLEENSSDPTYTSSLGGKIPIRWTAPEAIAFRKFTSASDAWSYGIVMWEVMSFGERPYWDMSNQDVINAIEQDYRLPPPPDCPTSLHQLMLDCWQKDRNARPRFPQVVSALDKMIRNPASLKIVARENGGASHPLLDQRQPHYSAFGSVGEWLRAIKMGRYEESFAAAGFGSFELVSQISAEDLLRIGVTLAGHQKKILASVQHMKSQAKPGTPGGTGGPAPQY
# * marks the source's active call; other numbers are inactive results; · = no result given; ! = not active in a repeat. The sample as a whole holds a higher share of hits than the screen did.
SMILES,D1 allo mod,DAT uptake mod,EphB4 ephrin blk
CCCCC(c1nnnn1C1CCCC1)N1CCN(C(=O)c2ccco2)CC1 (centres undefined),-0.46,1,4
FC(F)(F)c1cc(-c2ccccc2)nc(N2CCCCC2)n1,0.47,-0.66,-1
CC1Cc2nc(SCC(N)=O)n(Cc3ccccc3)c(=O)c2S1 (centres undefined),2.2,-0.42,·
O=C(NCCc1ccccc1)[C@@H]1CC=C[C@@H]2CCN(C3CCCCC3)C(=O)[C@@H]21,·,-1.6,·
O=c1c2c3n(c(=S)nc2[nH]n1-c1ccccc1)CCCCC3,·,-0.92,5
O=C1CCC(c2ccc(-n3ccnc3)cc2)=NN1,·,-0.44,·
CCOc1ccc(OCC)c(-c2c(=O)n(OCc3ccccc3C(=O)OC)c3ccccc3[n+]2[O-])c1,·,2,3
C[C@H](NC(=O)c1nc[nH]c1C(=O)N[C@@H](CCCCNC(=O)OC(C)(C)C)C(=O)OC(C)(C)C)c1ccccc1,·,0.72,·
COc1ccccc1N1CCN(C(=O)CSc2nc3ccccc3c(=O)n2CC2CCCO2)CC1 (centres undefined),-1.5,1.9,1
CCOc1cc(CNCCO)cc(Br)c1OCc1ccccc1Cl,·,1.3,-5
Cn1c(COc2ccccc2)nnc1SCC(=O)Nc1ccc(N2CCOCC2)c(Cl)c1,0.083,0.31,-5
O=C(O)CC12CSc3[nH]c(=O)sc3C1c1ccccc1OC2=O (centres undefined),-0.32,-0.3,4
O=C(Nc1nc2c(s1)CCCC2)c1ccc(Br)s1,-4.4*,-0.16,·
Nc1c(-c2ccc(Cl)cc2)cnn1-c1cccc([N+](=O)[O-])c1,·,-3*,2
COc1ccccc1N1CCN(CCCNC(=O)Nc2ccccc2)CC1,-4.8*,-0.058,9
COC(=O)C1CCN(C(=O)COc2cc3sc(C)nc3c3sccc23)CC1,0.51,1.3,-9
CC12CCC(=O)N1c1c(sc3nc(N4CCOCC4)c4c(c13)CCCC4)C(=O)N2 (centres undefined),·,3.2*,-4
Cc1cccc2cc(CN(Cc3nnnn3Cc3ccco3)C3CCCC3)c3nnnn3c12,1.5,-7.4*,-7
O=C(COC(=O)c1cccnc1Nc1cccc(C(F)(F)F)c1)NCCN1C(=O)CSC1=O,·,3.5*,9
Cc1ccc(NC(=O)N(C2=NCC(C)S2)c2ccccc2)cc1 (centres undefined),0.78,1.9,0
CN(C)c1ccc(N/C=C/C(=O)c2ccccc2)cc1,-4.4*,0.23,1
CC(CCN(C)C)OC(=O)c1ccc(C(C)c2ccccc2)o1 (centres undefined),-3.2*,-0.076,1
NC(=O)CC[C@@H]1NC(=O)C(Cc2ccc(O)cc2)NC(=O)c2cc([N+](=O)[O-])cc(F)c2NCCC[C@@H](C(N)=O)NC1=O (some centres undefined),·,-0.54,·
COc1cccc(C(=O)NC(Cc2ccccc2)c2ccc3c(c2)OCCCO3)c1 (centres undefined),·,0.91,-8
CN(c1ccccc1C(=O)Nc1ccccc1C(=O)NCc1ccco1)S(C)(=O)=O,-0.8,0.55,15*
SMILES,D1 allo mod,DAT uptake mod,EphB4 ephrin blk
Cn1c2c(c(=O)n(C)c1=O)C1c3cc(Cl)ccc3OCC1CO2 (centres undefined),·,0.28,4
CN(Cc1ccccc1)S(=O)(=O)c1cccc2cccnc12,·,-1,0
CC(C)C(=O)NC(c1ccco1)c1ccc2cccnc2c1O (centres undefined),-0.73,-0.81,-5
O=C(Nc1ccc(S(=O)(=O)Nc2ncccn2)cc1)c1ccc(Br)s1,·,-1.2,6
COc1ccc(COc2cc(-c3cccc(OC)c3)nc3ccc(NC(=O)c4cccnc4)cc23)cc1,·,2.7*,·
CCC(C)(C(=O)NC1CCCC1)N(Cc1ccco1)C(=O)c1ccccn1 (centres undefined),-0.79,0.87,-9
CCO[C@H]1OC(C(N)=O)=C[C@@H](C2CCCCC2)[C@@H]1CCCO,·,-0.34,·
O=C(Nc1nccs1)[C@@H]1CC=C[C@@H]2CCN(Cc3ccccc3)C(=O)[C@@H]21,·,-0.69,·
Cc1cc(NC(=O)COC(=O)c2c(C)nn(-c3ccccc3)c2C)no1,0.24,0.072,0
CSCCC(NC(=O)c1ccc(Cl)cc1)C(=O)NC(C)(C)C (centres undefined),·,0.022,3
OCCSc1c(F)c(SCCO)c(SCCO)c(F)c1SCCO,0.31,-0.46,2
O=C(OCc1nnc(-c2ccccc2)o1)c1ccc2c(c1)OCO2,0.2,-0.32,6
Cc1ccc(C)c(Cn2nnc3c(=O)[nH]c(C4CCCN(C(=O)C5CCC5)C4)nc32)c1 (centres undefined),2.4,1.9,-7
FC(F)Sc1ccc(N=C2NN=C(c3ccc4c(c3)OCCO4)CS2)cc1,·,0.85,8
Cn1c(NC(=O)c2ccco2)cc(=O)n(C)c1=O,0.16,7.9*,-10
COc1ccc(-c2nnc(SCc3cc(C)ccc3C)n2N)cc1,·,0.51,1
c1ccc(-c2nc3c(ccc4ccccc43)[nH]2)nc1,·,4.1*,5
Cc1sc2nc(C(C)Nc3ccccc3N3CCOCC3)[nH]c(=O)c2c1C (centres undefined),0.43,-7.5*,11
Cc1ccc(N2C(=O)c3ccccc3C2Nc2ccccc2F)nc1 (centres undefined),0.73,-0.91,1
Cc1nc(N2CCN(c3ccccc3)CC2)c2c3c(sc2n1)CCC3,-1.2,·,·
Cc1ccc(NC(=O)NNC(=O)Cn2nc(-c3ccccc3)c(-c3ccccc3)c(C#N)c2=O)cc1,·,1.8,3
COc1nc(-c2ccncc2)nc2ccccc12,·,0.2,-2
COc1ccc(/C=C/C(=O)c2ccc(NC(=O)c3cccs3)cc2)cc1OC,·,0.64,1
O=C(Nc1ccccc1)C1=C[C@H](c2ccc(Br)cc2)C[C@H](OCc2ccc(CO)cc2)O1,·,-0.45,·
COc1cc(-c2nc3cnccn3c2Nc2ccc3c(c2)OCCO3)ccc1O,-0.93,0.028,·
SMILES,D1 allo mod,DAT uptake mod,EphB4 ephrin blk
Cc1cc(C)nc(/N=C(/NC(=O)Nc2cccc(Cl)c2)Nc2ccccc2)n1,·,-1.2,-6
COc1ccccc1-c1nnc(NC(=O)c2ccc(S(=O)(=O)N(C)Cc3ccccc3)cc2)o1,-0.51,-8.6*,-3
CCCN1CCN(C(=O)c2cn(CC(C)C)c(=O)c3cc(OC)c(OC)cc23)CC1,-1.4,·,0
CCCCCCn1c(SCCOC)nc2c1c(=O)[nH]c(=O)n2C,9.4*,-0.34,·
COc1cc(OC)cc(C(=O)N2CCN=C2SCc2cccnc2)c1,0.046,1.6*,-1
COc1c(O)cc2oc(-c3ccc(O)cc3)cc(=O)c2c1O,·,1.1,·
CC[C@H](C)[C@@H](NC(=O)O[C@@H]1C(=O)c2cc(Br)ccc2O[C@H]1c1cccc(OC)c1)C(=O)OC,·,0.099,·
O=C(c1cccc(COc2cccc3ccccc23)c1)N1CCCC1,·,3.7*,4
CCN1CCN(Cc2ccc(NC(=O)Nc3ccccc3)cc2)CC1,-5.8*,-0.56,-1
O=C(CN1CCN(S(=O)(=O)c2cc(Cl)ccc2Cl)CC1)Nc1ccc2c(c1)OCCO2,2.5,1.8*!,·
CCCC(O)(c1ccc(Cl)cc1)C(CN1CCOCC1)c1ccccc1 (centres undefined),·,-2.8*,0
COC(=O)CSc1nnc(CNc2ccc(OC)cc2)n1C,-0.61,1.2,0
CCOc1ccc(S(=O)(=O)Nc2ccc(Cl)cn2)c(C)c1C,-2.6*,0.69,4
N#Cc1c(N)sc(=S)c2c1CCCCC2,·,-0.35,-2
O=C(CSc1n[nH]c(-c2ccccc2)n1)c1ccccc1,1.3,-0.13,1
CSc1nnc2c3c4c(sc3c(=O)n(-c3ccccc3)n12)CC(C)(C)OC4,5.9*,0.71,-2
CCCCOC(=O)c1cccnc1,·,-1,·
Nc1nc(-c2ccc3ccccc3c2)c(C2(O)C(=O)Nc3c(Br)cc(F)cc32)s1 (centres undefined),·,-0.34,-2
Cc1ccc2nc3c(cc(C#N)c(=O)n3CC3CCCO3)c(=O)n2c1 (centres undefined),-3.6*,0.39,·
COc1cccc(C(c2nnnn2Cc2ccccc2)N2CCN(C3CCCC3)CC2)c1OC (centres undefined),-3.5*,-0.77,-12
